Assay [1] can be described thus: compounds binding Alexa647 anti-His antibody – biochemical, small-molecule microarray, 635 nm fluorescence, artefact control for SMM control protein annotation, primary screen (AID 1128).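 Further: score merges feature fluorescence with signal-to-noise for each printed compound spot.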 Conditions: higher = more signal.
Assay [2] deals with Human papillomavirus type 1a E7 protein (residues 1-88). Briefly: HPV1a E7 small-molecule binders, primary screen, biochemical, small-molecule microarray, residues 1-88, 635 nm (AID 1129). Particulars: small-molecule microarray binding, fluorescence 635 nm; higher = more signal.
Assay [3] deals with Focal adhesion kinase 1 (Homo sapiens) (UniProt Q05397). Briefly: PTK2 protein binding on printed compound slides – biochemical, small-molecule microarray, 635/667 nm fluorescence, BSA, DTT, primary screen (AID 1130).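 Further: composite of spot emission at 667 nm and signal to noise over triplicate slides.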 Conditions: 635 nm fluorescence, higher = more signal.
Focal adhesion kinase 1 (Homo sapiens), sequence (Q05397 whole entry, looked up): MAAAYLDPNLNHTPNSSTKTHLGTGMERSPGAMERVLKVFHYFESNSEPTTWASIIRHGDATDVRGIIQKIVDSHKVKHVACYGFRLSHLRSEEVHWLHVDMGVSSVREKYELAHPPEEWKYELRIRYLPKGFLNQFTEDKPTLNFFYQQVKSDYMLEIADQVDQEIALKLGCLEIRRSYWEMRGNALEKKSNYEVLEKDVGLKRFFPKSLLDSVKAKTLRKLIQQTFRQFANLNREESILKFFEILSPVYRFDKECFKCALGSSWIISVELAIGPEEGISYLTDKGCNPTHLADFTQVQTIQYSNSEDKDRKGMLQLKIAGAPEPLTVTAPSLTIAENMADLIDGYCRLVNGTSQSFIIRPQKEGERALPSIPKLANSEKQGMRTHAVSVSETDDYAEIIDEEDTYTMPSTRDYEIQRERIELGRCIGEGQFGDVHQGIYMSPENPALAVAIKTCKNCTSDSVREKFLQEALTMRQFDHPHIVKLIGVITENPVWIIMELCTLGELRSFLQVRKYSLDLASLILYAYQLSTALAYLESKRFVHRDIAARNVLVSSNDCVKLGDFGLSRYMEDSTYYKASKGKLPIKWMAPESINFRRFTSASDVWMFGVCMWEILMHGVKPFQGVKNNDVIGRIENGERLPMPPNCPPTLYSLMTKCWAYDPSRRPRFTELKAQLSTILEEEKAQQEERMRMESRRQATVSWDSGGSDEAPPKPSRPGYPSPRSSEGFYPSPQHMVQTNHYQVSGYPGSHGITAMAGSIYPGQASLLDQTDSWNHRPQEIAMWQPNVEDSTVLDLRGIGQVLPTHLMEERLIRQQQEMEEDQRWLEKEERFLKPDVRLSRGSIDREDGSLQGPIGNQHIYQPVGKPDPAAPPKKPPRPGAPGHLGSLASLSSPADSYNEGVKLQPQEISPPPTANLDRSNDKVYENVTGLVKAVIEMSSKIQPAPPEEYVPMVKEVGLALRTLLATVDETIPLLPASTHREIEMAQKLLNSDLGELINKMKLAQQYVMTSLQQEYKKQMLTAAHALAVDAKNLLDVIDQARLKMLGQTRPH
Assay [4] relates to Fibrinogen (Alexa647-labelled). In words: Alexa647-fibrinogen binding to printed small molecules – biochemical, small-molecule microarray, 635/667 nm fluorescence, artefact control for SMM control-protein annotation, profiling panel (AID 1131).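 Further: z-score merges 667 nm fluorescence with per-spot signal-to-noise over triplicate slides.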 Conditions: fibrinogen-A647 binding fluorescence, higher = more signal.
Assay [5] has as its target Follistatin (Homo sapiens) (UniProt P19883). In words: FST protein binding to printed compounds – biochemical, small-molecule microarray, 635/667 nm fluorescence, primary screen (AID 1132). Conditions: 635 nm fluorescence, higher = more signal.
Assay [6] concerns the target Fibroblast growth factor 2 (Homo sapiens) (UniProt P09038). In words: basic fibroblast growth factor binding to printed compounds – biochemical, small-molecule microarray, 635/667 nm fluorescence, primary screen (AID 1133). Conditions: FGF2, fluorescence 635/667, higher = more signal.
Assay [7] in a line: JC-1 mitochondrial potential readout, lung cancer cells – cell-based, A549, JC-1 fluorescence, basal, 24 h, 100 nL, profiling panel (AID 1138).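 Further: A549 lung adenocarcinoma cells under basal conditions with no added stimulus; test concentration not given here.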 Conditions: higher = more signal.
For a further assay, the system named is Lefty1. In words: Lefty1 protein binding to printed compounds – biochemical, small-molecule microarray, 635/667 nm fluorescence, primary screen (AID 1139). Conditions: fluorescence 635/667, higher = more signal.
Assay [8] deals with wheat germ agglutinin (Triticum aestivum), Alexa647-labelled. In words: Alexa647-WGA lectin binding to printed small molecules – biochemical, small-molecule microarray, 635/667 nm fluorescence, artefact control for SMM control-protein annotation, profiling panel (AID 1140).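 Further: score merges 667 nm feature emission with signal to noise over triplicate slides.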 Conditions: WGA-A647 binding, 635 nm fluorescence, higher = more signal.
The target of assay [9] is Luciferin 4-monooxygenase (Photinus pyralis) (UniProt P08659). Briefly: inhibition of purified Photinus pyralis luciferase – biochemical, luminescence, purified enzyme, 2006 set, primary screen (AID 1141).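 Further: cell-free assay with purified firefly luciferase at 100 ng per well in PBS; test concentration not given here.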 Particulars: purified firefly luciferase, SteadyGlo luminescence, 30 min; higher = more signal, called active from +8 up or from −8 down.
Luciferin 4-monooxygenase (Photinus pyralis), sequence (P08659 whole entry, looked up): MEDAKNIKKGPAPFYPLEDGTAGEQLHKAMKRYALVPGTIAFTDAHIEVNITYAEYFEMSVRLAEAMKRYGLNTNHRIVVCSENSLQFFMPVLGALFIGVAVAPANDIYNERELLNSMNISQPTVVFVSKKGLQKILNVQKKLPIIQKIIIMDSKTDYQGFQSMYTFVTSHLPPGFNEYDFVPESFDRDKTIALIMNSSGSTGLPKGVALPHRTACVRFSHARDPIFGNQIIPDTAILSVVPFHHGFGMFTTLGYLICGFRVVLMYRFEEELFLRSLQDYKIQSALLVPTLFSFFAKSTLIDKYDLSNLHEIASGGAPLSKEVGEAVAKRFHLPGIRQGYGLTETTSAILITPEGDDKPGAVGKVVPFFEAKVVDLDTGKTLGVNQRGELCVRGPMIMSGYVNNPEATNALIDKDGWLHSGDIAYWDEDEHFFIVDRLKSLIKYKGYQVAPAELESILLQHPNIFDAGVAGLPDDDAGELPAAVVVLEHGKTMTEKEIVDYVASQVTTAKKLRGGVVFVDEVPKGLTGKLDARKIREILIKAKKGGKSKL
Assay [10] deals with Wnt5a (protein binding on small-molecule microarray). In words: small molecules binding Wnt5a protein – biophysical, small-molecule microarray, 635/667 nm fluorescence, primary screen (AID 1142).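 Further: fluorescence read at 667 nm with signal to noise per printed feature.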 Particulars: 635 nm fluorescence, higher = more signal.
Assay [11] can be described thus: ATP-based viability of Huh7 replicon cells – cell-based, CellTiter-Glo luminescence, basal, 48 h, cytotoxicity control for HCV replication inhibitor project, primary screen (AID 1143).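 Further: Huh7 hepatoma cells carrying a hepatitis C replication reporter with no stimulus; test concentration not given here.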 Conditions: higher = more signal, called active from +8 up or from −8 down. (In general: In antiviral work, replicon cells carry a viral genome segment that copies itself.)
The nature of assay [12]: Pseudomonas biofilm growth suppression – PAO1 strain, BacTiter-Glo luminescence, LB-PBS, primary screen (AID 1144). Conditions: P. aeruginosa PAO1 biofilm, 12 h, higher = more signal.
Assay [13] is described as follows: basal CRE-LacZ reporter activity in PC12 – cell-based, unstimulated, primary screen (AID 1145). Particulars: no forskolin, luminescence, 4.5 h, higher = more signal, called active from +8 up or from −8 down.
Assay [14] is described as follows: forskolin-driven CRE-LacZ activity in PC12 – cell-based, CRE-LacZ reporter, forskolin-stimulated, primary screen (AID 1146).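 Further: PC12 cells with 6xCRE LacZ reporter stimulated by forskolin 10 µM; beta-galactosidase reporter signal reflecting CREB driven transcription.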 Conditions: luminescence, 4.5 h, higher = more signal, called active from +8 up or from −8 down.
Assay [15] concerns the target Streptavidin (Streptomyces avidinii) (UniProt P22629). Briefly: compounds binding control protein streptavidin – biophysical, small-molecule microarray, 635/667 nm fluorescence, artefact control for SMM compound annotation, primary screen (AID 1147).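 Further: signal reflects streptavidin binding to arrayed compounds as a control protein.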 Conditions: higher = more signal.
Assay [16] is described as follows: probe aInhba binding on compound microarray – biochemical, small-molecule microarray, 635/667 nm fluorescence, primary screen (AID 1148).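 Further: score merges 667nm spot fluorescence with signal-to-noise for antibody binding to printed compounds.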 Particulars: higher = more signal.
Assay [17] addresses Torsin-1A (Homo sapiens) (UniProt O14656). In words: TOR1A wild-type binding on microarray – cell lysate, small-molecule microarray, lysate, 635/667 nm, primary screen (AID 1149). Conditions: COS7 hTOR1A-WT lysate, 635 nm fluorescence, higher = more signal.
The target is the same in assay [18]. Briefly: torsin A mutant lysate binding on microarrays – cell lysate, small-molecule microarray, COS7 lysate, 635/667 nm fluorescence, primary screen (AID 1150).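 Further: score pools 667 nm emission and signal to noise measuring lysate protein binding.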 Particulars: COS7 hTOR1A mutant lysate, 635 nm fluorescence, higher = more signal.
Assay [19] deals with Sonic hedgehog protein (Shh). In words: Sonic hedgehog microarray binding compounds – biochemical, small-molecule microarray, 635/667 nm fluorescence, primary screen (AID 1151).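 Further: Shh protein binding to compounds spotted on small-molecule microarray slides; score combines spot fluorescence intensity with signal-to-noise across triplicate slides.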 Conditions: 635 nm fluorescence, higher = more signal.

SMILES strings stand for the structures. Calls of active or inactive are those of the source. Unless noted, how the calls were made is not given here.

Follistatin (Homo sapiens), sequence (P19883 whole entry, looked up): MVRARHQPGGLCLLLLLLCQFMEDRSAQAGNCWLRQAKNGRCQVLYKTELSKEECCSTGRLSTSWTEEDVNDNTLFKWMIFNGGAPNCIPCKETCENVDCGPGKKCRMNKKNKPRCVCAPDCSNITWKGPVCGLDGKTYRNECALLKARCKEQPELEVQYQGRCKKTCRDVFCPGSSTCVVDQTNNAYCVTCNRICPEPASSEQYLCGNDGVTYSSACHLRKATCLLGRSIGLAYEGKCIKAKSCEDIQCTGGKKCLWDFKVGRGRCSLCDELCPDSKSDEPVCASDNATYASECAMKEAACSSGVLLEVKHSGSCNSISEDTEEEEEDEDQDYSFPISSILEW
Streptavidin (Streptomyces avidinii), sequence (P22629 whole entry, looked up): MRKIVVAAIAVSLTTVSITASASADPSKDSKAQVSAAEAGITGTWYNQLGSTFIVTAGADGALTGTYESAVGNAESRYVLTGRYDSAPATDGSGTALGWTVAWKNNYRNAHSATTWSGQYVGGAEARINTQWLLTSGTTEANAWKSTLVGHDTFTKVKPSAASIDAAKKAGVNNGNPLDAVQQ
Torsin-1A (Homo sapiens), sequence (O14656 whole entry, looked up): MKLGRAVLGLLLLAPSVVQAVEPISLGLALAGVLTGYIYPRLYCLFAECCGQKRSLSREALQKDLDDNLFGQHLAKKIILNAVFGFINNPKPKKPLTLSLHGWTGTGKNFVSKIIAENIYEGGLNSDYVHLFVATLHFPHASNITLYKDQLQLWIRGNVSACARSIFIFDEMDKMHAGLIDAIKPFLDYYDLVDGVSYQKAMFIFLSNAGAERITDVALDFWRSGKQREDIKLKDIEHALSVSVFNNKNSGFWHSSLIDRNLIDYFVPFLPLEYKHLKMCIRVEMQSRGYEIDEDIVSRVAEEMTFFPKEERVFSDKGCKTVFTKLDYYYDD
Fibroblast growth factor 2 (Homo sapiens), sequence (P09038 whole entry, looked up): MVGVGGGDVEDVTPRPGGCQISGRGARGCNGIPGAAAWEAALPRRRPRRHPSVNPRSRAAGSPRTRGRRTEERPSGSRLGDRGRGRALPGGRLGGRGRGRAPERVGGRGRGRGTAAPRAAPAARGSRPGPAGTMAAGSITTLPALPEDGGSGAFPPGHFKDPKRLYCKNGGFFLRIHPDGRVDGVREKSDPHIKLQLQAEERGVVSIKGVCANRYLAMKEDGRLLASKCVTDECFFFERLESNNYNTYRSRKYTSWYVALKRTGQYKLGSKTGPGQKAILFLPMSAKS

With `C#CCNC(=O)[C@H](Cc1ccccc1)NC(=O)[C@@H](N=[N+]=[N-])C(C)C`, the composite z-score came out at 0.141 in [1]; 0.873 in assay [2]; 0.146 in assay [3]; 0.694 in assay [4]; 0.127 in [5]; 0.524 in assay [6]. Besides, the composite z-score with Lefty1 is 0.343; in [8] it was 0.349; in assay [10], 0.0696; in assay [15] it was -0.0247; in assay [16], -0.025; in the assay with Torsin-1A (Homo sapiens) [17], 0.0696. The composite z-score with Torsin-1A (Homo sapiens) [18] was determined as 0.892; in assay [19], 0.539. For the same compound, the z-score in assay [7] is 0.332; in assay [9] it was -0.66 (inactive); in assay [11], -0.0943 (inactive); in [12], 0.0632 (inactive); in [13], 0.0918 (inactive); in [14] it was -0.462 (inactive).
For `O=c1cccc(-c2cccc(Cl)c2)o1`, the composite z-score in assay [1] was 0.417; in assay [2], 1.11; in assay [3], 0.682; in [4], 0.2; in assay [5], -0.0992; in [6] it was -0.332. Moreover, the composite z-score was -0.014 with Lefty1; 0.11 in assay [8]; 0.0303 in assay [10]; 0.244 in [15]; 0.0047 in [16]; 0.34 with Torsin-1A (Homo sapiens) [17]. Besides, the composite z-score with Torsin-1A (Homo sapiens) [18] is 0.617; in [19], -0.215. In addition, the z-score in assay [7] is 0.0374; in assay [9], 0.672 (inactive); in assay [11] it was -1.07 (inactive); in assay [12], 0.96 (inactive); in assay [13], 0.631 (inactive); in assay [14] it was -1.05 (inactive).
Turning to `CN(C)CCCCNC(=O)[C@H]1C[C@H]2C(=O)N[C@@H](CCCCN(C)C)C(=O)N2[C@H]1c1cccc(OCCO)c1`, the composite z-score in [1] is 1.1; in assay [2], 0.603; in assay [3], 0.29; in assay [4], 0.877; in assay [5] it was 1.3; in [6] it was 1.23. Also, the composite z-score with Lefty1 was 1.64; in assay [8] it was 1.02; in assay [10], 0.83; in assay [15], 0.329; in assay [16], -0.305; in the assay with Torsin-1A (Homo sapiens) [17], 0.68. Besides, the composite z-score with Torsin-1A (Homo sapiens) [18] came to 0.86; in assay [19], 2.08. The z-score in assay [7] was -0.0557; in assay [9], 0.709 (inactive); in assay [11], 0.441 (inactive); in [12], 0.251 (inactive); in assay [13], -1.07 (inactive); in assay [14], -0.535 (inactive).
`O=C(CCCCCCC(=O)Nc1ccccc1)N/N=C/c1ccccc1`: the composite z-score in [1] was 0.602; in [2] it was -0.581; in assay [3], -0.266; in assay [4] it was -0.876; in assay [5] it was -0.083; in assay [6] it was 0.323. Moreover, the composite z-score in the assay on Lefty1 was -0.251; in assay [8], -0.552; in [10], -0.343; in assay [15], -0.184; in assay [16], 0.0074; with Torsin-1A (Homo sapiens) [17], 0.577. In addition, the values for the composite z-score (with Torsin-1A (Homo sapiens) [18]; in assay [19]) were 0.146 and 0.0351, respectively. Also, the z-score is -0.123 in [7]; -0.83 (inactive) in assay [9]; 0.0796 (inactive) in assay [11]; 0.99 (inactive) in assay [12]; 5.11 (inactive) in [13]; 0.0631 (inactive) in assay [14].
For the compound `CC=CC(O)C1C=CC2C(=O)N(C)C(=O)C2N1Nc1ccc([N+](=O)[O-])cc1[N+](=O)[O-]` (stereo not given), the composite z-score in assay [1] is 2.66; in assay [2], -0.935; in [3], 0.247; in assay [4] it was -1.22; in assay [5] it was -0.0096; in assay [6] it was -0.582. Besides, the composite z-score is 0.0657 with Lefty1; -0.0025 in assay [8]; -0.449 in assay [10]; -0.118 in assay [15]; -0.128 in assay [16]; 0.316 in the assay with Torsin-1A (Homo sapiens) [17]. The composite z-score was -0.297 in the assay with Torsin-1A (Homo sapiens) [18] and -0.144 in assay [19]. Besides, the z-score in assay [7] was 0.533; in assay [9], -0.419 (inactive); in assay [11], 1.01 (inactive); in [12], -0.658 (inactive); in assay [13], -0.136 (inactive); in [14] it was 0.71 (inactive).

The record behind these values is PubChem BioAssay.
